According to PubChem BioAssay (NCI):
The panel holds about 83,000 compounds, 20% with a hit somewhere; the sample as a whole holds those more often.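 Testing used 96-well plates and a 48-hour single-concentration exposure. Example: -40 means 40% of the starting cells died.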 Values without a mark were called inactive. Calls of active or inactive are those of the source. Rule for the calls: active = growth percent below 10; inactive = the rest.

Columns and labels:
Assay in all cases: NCI-60 one-dose screen, 48 h (100 = growth as untreated, 0 = no growth, -100 = all killed)
Conditions in all cases: 10 µM
[1] = tested on: SR leukemia
[2] = tested on: RPMI-8226 leukemia
[3] = tested on: OVCAR-8 ovarian
[4] = tested on: OVCAR-5 ovarian
[5] = tested on: OVCAR-4 ovarian
[6] = tested on: SK-OV-3 ovarian
[7] = tested on: IGROV1 ovarian
[8] = tested on: OVCAR-3 ovarian
[9] = tested on: HS 578T breast
[10] = tested on: NCI/ADR-RES ovarian
[11] = tested on: T-47D breast
[12] = tested on: BT-549 breast
[13] = tested on: MDA-MB-435 melanoma
[14] = tested on: SW-620 colon
[15] = tested on: MCF7 breast
[16] = tested on: HCT-116 colon
[17] = tested on: HCC-2998 colon
[18] = tested on: KM12 colon

Structure (SMILES) | growth [1] | growth [2] | growth [3] | growth [4] | growth [5] | growth [6] | growth [7] | growth [8] | growth [9] | growth [10] | growth [11] | growth [12] | growth [13] | growth [14] | growth [15] | growth [16] | growth [17] | growth [18]
COc1cc(-c2nc3ccc(C)cc3[nH]2)ccc1OCC(=O)N=Nc1c(O)[nH]c2ccccc12 | -36.7% (active) | -54% (active) | -72.8% (active) | -32.4% (active) | -82.2% (active) | -3.57% (active) | -27.4% (active) | -94.5% (active) | -46.8% (active) | 87.5% | -61.2% (active) | 18.9% | -52.6% (active) | -62.9% (active) | -73.4% (active) | -82.7% (active) | -91.2% (active) | -79.4% (active)
COc1ccc(-c2nc(-c3ccccc3)c(-c3ccccc3)[nH]2)cc1OC1CCCC1 | 41.9% | 56.6% | 74.9% | 82.7% | 81.6% | 89.3% | 105% | 81.4% | 86.5% | 79.5% | 35.1% | 81.9% | 78.9% | 82.6% | 78.7% | 73.6% | 69.7% | 43.5%
Cc1nc(Nc2nc3ccccc3o2)nc(-c2cccc([N+](=O)[O-])c2)c1C(=O)Nc1ccc(F)c(Cl)c1 | -8.33% (active) | -41.4% (active) | 6.5% (active) | 33% | 16% | 10% | 40.3% | 6.94% (active) | 4.55% (active) | 3.88% (active) | 5.31% (active) | 19.4% | 8.91% (active) | 9.75% (active) | 3.7% (active) | 6.76% (active) | -25.6% (active) | -14.6% (active)
COc1ccc(Nc2nc(NCc3ccccc3)c3ccccc3n2)cc1 | 45.2% | 75.9% | 6.75% (active) | 78.7% | -37.2% (active) | 13.4% | 42.5% | 14.8% | -3.28% (active) | 39.7% | 45.6% | 82.9% | 84.2% | 68.2% | 67.4% | 29.8% | 91.5% | 80.7%
O=C(CCl)N1c2ccccc2Sc2ccc3ccccc3c21 | -11.4% (active) | -47.3% (active) | -24.2% (active) | 21% | -41.9% (active) | 17.6% | -71.2% (active) | -82.5% (active) | -0.68% (active) | -25.8% (active) | -68.2% (active) | -40.9% (active) | -34.7% (active) | -65.6% (active) | 10% (active) | -99.6% (active) | -94.4% (active) | -77.5% (active)
C[C@]12CC[C@H]3[C@@H](CCC4=CC(=O)CC[C@@]43C)[C@@H]1CC[C@@H]2c1csc(N)n1 | 26.4% | 19.1% | 46.5% | 99.8% | 23.1% | 89.1% | 87.3% | 63% | 104% | 32.1% | 24.8% | 34.2% | 55.5% | 56.9% | 26% | 32.7% | 45.8% | 50.8%
CCOC(=O)[C@@H](Cc1ccccc1)NC(=O)c1[nH]c2ccc(Cl)cc2c(=O)c1C | 61.3% | 83.1% | 97.8% | 106% | 102% | 100% | 96.2% | 111% | 94.2% | 106% | 87.1% | 108% | 103% | 96.3% | 96.8% | 65.2% | 87.6% | 97%
COc1ccc2nc(-c3ccccc3)cc(C(C)=O)c2c1 | 81.6% | 94.5% | 97.3% | 92.4% | 103% | 107% | 86.2% | 115% | 94.3% | 90.1% | 69.5% | 93.6% | 98% | 99.9% | 72.6% | 91.2% | 107% | 103%
COc1cc2nc(Sc3sc(N)nc3C)n(-c3ccc(Oc4ccccc4)cc3)c(=O)c2cc1OC | -43.4% (active) | 67.6% | 85% | 106% | 50.7% | 114% | 107% | 93.5% | 88.5% | 75.2% | 77.3% | 71.3% | 93.3% | 81.2% | 74.4% | 47.4% | 80.4% | 93.5%
COc1ccc(-c2nc(SCC(=O)c3ccc(Br)cc3)[nH]c(=O)c2C#N)cc1 | 94.5% | 104% | 106% | 102% | 120% | 113% | 112% | 99.3% | 96.4% | 110% | 93.9% | 94.2% | 100% | 106% | 100% | 97.4% | 104% | 96.9%
O=S(=O)(NCCO)c1ccc(OCCOc2ccc(S(=O)(=O)NCCO)cc2)cc1 | 104% | 98% | 98.7% | 99.2% | 107% | 96.1% | 99.9% | 111% | 104% | 97.8% | 84.5% | 95.7% | 104% | 101% | 96% | 102% | 9.56% (active) | 104%
O=C(NC1CCN(Cc2ccccc2)CC1)c1cc(-c2ccncc2)nc2ccc(Cl)cc12 | 8.12% (active) | 21.9% | 18.4% | 75.3% | 27.6% | 53.1% | 32.3% | 15.5% | 59.9% | 11.2% | 29.8% | 35.4% | 28% | 23.5% | 17.7% | 9.97% (active) | 44.4% | 26.1%
Cn1c([N+](=O)[O-])cnc1/C=C1\Oc2ccc(Br)cc2C1=O | 6.49% (active) | 6.2% (active) | -11.3% (active) | -19.1% (active) | 3.03% (active) | -7.97% (active) | -21.6% (active) | -37.3% (active) | -17.8% (active) | 6.72% (active) | 65.9% | -41% (active) | -65.8% (active) | -65.3% (active) | 3.52% (active) | -27.1% (active) | -51.7% (active) | -45.8% (active)
CCN(CC)CCn1c(=N)n(CC(O)c2ccc(Cl)c(Cl)c2)c2ccccc21 (stereo unspecified) | 26.4% | 68.1% | 92.6% | 102% | 69% | 92.3% | 90.1% | 96.7% | 80.5% | 88.6% | 66.5% | 76.7% | 1.39% (active) | 93.5% | 90% | 77.7% | 74.5% | 84.4%
COc1c(-c2c3sc(=O)[nH]c3nc3c2c(=O)[nH]n3C(C)C)cc2c(c1OC)OCO2 | 84.9% | 93.2% | 98.8% | 96.7% | 107% | 99.5% | 102% | 113% | 99.2% | 99.8% | 98.6% | 84.6% | 90.9% | 108% | 106% | 101% | 107% | 101%
COCCNCC(O)Cn1c2ccc(Cl)cc2c2cc(Cl)ccc21 (stereo unspecified) | -19.9% (active) | -36.9% (active) | -69.9% (active) | -79.1% (active) | -97.3% (active) | 52.7% | -38% (active) | -46.3% (active) | -12.3% (active) | -6.15% (active) | -15.8% (active) | 11.2% | -83.1% (active) | 2.98% (active) | -64.8% (active) | -5.18% (active) | -30.1% (active) | 10.9%
Cc1cc(O)c(C2=NN(c3ccc(S(N)(=O)=O)cc3)C(c3ccc(N(C)C)cc3)C2)c(C)c1Cl (stereo unspecified) | 25.5% | -22.2% (active) | 75.2% | 96.8% | 58.8% | 106% | 34.1% | 80.3% | 82.5% | 85.6% | 37% | 95.7% | 69.3% | 72.2% | 37.2% | 41.1% | 94.1% | 62.4%
